Results filed as inconclusive are left out. Activity calls are given as the source filed them. Calls follow the shape of the dose curve; as a rule, active = well fitted curve in the direction sought with a large enough effect; inconclusive = small, poorly fitted or top-dose-only effect, or another doubt; inactive = no such curve, though single readings can be large; an effect the other way counts as inactive or inconclusive.
How the values were obtained:
[1] = test system: MKL-1; test: qHTS assay to identify novel small-molecules to repurpose for Merkel cell carcinoma treatment (AID 1296009); conditions: MCC and control cell lines, CellTiter-Glo viability, 72 h; series mostly up to 46 µM; also: nearly all actives have a fitted effect of over 60% in size
Method in brief: (§1)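 Luminescence from CellTiter-Glo, read 10 min after addition at room temperature, reported viability following a 72 hr, 37 degree celsius treatment with NPC or MIPE compounds in titration; values normalized to plate controls.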

[2] = test system: MKL-2; test: as above; conditions: MCC and control cell lines, CellTiter-Glo viability, 72 h; series mostly up to 46 µM
Method in brief: as §1

[3] = test system: NIH3T3; test: as above; conditions: MCC and control cell lines, CellTiter-Glo viability, 72 h
Method in brief: as §1

[4] = test system: UISO; test: as above; conditions: MCC and control cell lines, CellTiter-Glo viability, 72 h; series mostly up to 46 µM
Method in brief: as §1

[5] = test system: WaGa; test: as above; conditions: MCC and control cell lines, CellTiter-Glo viability, 72 h; series mostly up to 46 µM
Method in brief: as §1

[6] = test system: C33A; test: Primary qHTS to identify gynecologic anti-cancer compounds using libraries of approved drugs and bioactive compounds (AID 1345084); conditions: Gynecologic cancer cell panel viability, ATPlite luminescence, 48 h; series mostly up to 57.5 µM; also: nearly all actives have a fitted effect of over 55% in size; also: potency is read from the fitted curve at half-maximal effect
Method in brief: (§2)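 Cells, 1,000 per well, plated 16 h, then exposed 48 h at 37 C to compounds. Viability by ATPlite luminescence after 15 min at room temperature.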

[7] = test system: CAOV3; test: as above; conditions: Gynecologic cancer cell panel viability, ATPlite luminescence, 48 h; series mostly up to 57.5 µM
Method in brief: as §2

[8] = test system: CASKI; test: as above; conditions: Gynecologic cancer cell panel viability, ATPlite luminescence, 48 h; series mostly up to 57.5 µM
Method in brief: as §2

[9] = test system: Es-2; test: as above; conditions: Gynecologic cancer cell panel viability, ATPlite luminescence, 48 h; series mostly up to 57.5 µM
Method in brief: as §2

[10] = test system: Hek293T; test: as above; conditions: Gynecologic cancer cell panel viability, ATPlite luminescence, 48 h, control line for the selectivity index; series mostly up to 57.5 µM
Method in brief: as §2

[11] = test system: JEG-3; test: as above; conditions: Gynecologic cancer cell panel viability, ATPlite luminescence, 48 h; series mostly up to 57.5 µM
Method in brief: as §2

[12] = test system: OV90; test: as above; conditions: Gynecologic cancer cell panel viability, ATPlite luminescence, 48 h; series mostly up to 57.5 µM
Method in brief: as §2

[13] = test system: PA-1; test: as above; conditions: Gynecologic cancer cell panel viability, ATPlite luminescence, 48 h; series mostly up to 57.5 µM
Method in brief: as §2

[14] = test system: SKOV3; test: as above; conditions: Gynecologic cancer cell panel viability, ATPlite luminescence, 48 h; series mostly up to 57.5 µM
Method in brief: as §2

[15] = test system: Tov-21-G; test: as above; conditions: Gynecologic cancer cell panel viability, ATPlite luminescence, 48 h; series mostly up to 57.5 µM
Method in brief: as §2

[16] = test system: Tov112D; test: as above; conditions: Gynecologic cancer cell panel viability, ATPlite luminescence, 48 h; series mostly up to 57.5 µM
Method in brief: as §2

[17] = Drug repurposing screens with cells derived from glioblastoma tumor samples (AID 1345199); conditions: GBM patient neurospheres viability, ATP luminescence, 48 h; also: nearly all actives have a fitted effect of over 40% in size; also: potency is read from the fitted curve at half-maximal effect
Method in brief: (§3)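 Primary testing used CD133+ neurospheres from four GBM patients, seven concentrations, 48 h exposure and ATP-based viability; confirmation added three slower-growing patient lines.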

[18] = test system: HeLa; test: Primary qHTS to identify gynecologic anti-cancer compounds using libraries of approved drugs and bioactive compounds (AID 1345084); conditions: Gynecologic cancer cell panel viability, ATPlite luminescence, 48 h; series mostly up to 57.5 µM; also: nearly all actives have a fitted effect of over 55% in size; also: potency is read from the fitted curve at half-maximal effect
Method in brief: as §2

[19] = test system: astro; test: Drug repurposing screens with cells derived from glioblastoma tumor samples (AID 1345199); conditions: viability, ATP luminescence, 48 h; series mostly up to 45.9 µM; also: nearly all actives have a fitted effect of over 40% in size; also: potency is read from the fitted curve at half-maximal effect
Method in brief: as §3

[20] = at 44.8 µM (top of the series) unless noted
[21] = at 46.1 µM (top of the series), tumour line C
[22] = at 20 µM (top of the series), tumour line C
[23] = at 21.2 µM (top of the series), tumour line B
[24] = at 21.2 µM (top of the series), tumour line D
[25] = at 21.3 µM (top of the series), tumour line A
[26] = at 45.9 µM (top of the series), tumour line B
[27] = at 45.9 µM (top of the series), tumour line D
% is scaled to controls: 0 for no effect and ±100 for the full control effect.

CC1=C(C(=O)O)N2C(=O)[C@@H](NC(=O)C(N)c3ccccc3)[C@H]2SC1 (some centres not stated)
inactive: Potency [1] | Potency [2] | outcome [3, 20] | Potency [4] | Potency [5]

O=C(NCC1CN(c2ccc(N3CCOCC3=O)cc2)C(=O)O1)c1ccc(Cl)s1 (configuration not stated)
inactive: Potency [1] | Potency [2] | outcome [3, 20] | Potency [4] | Potency [5] | Potency [6] | Potency [7] | Potency [8] | Potency [9] | Potency [10] | Potency [11] | Potency [12] | Potency [13] | Potency [14] | Potency [15] | Potency [16]

CC1=CC(=O)c2ccccc2C1=O
active: Potency ([17]; tumour line A) 35.5 µM | Potency ([17]; tumour line D) 22.4 µM
inactive: Potency [1] | Potency [2] | outcome [3, 20] | Potency [4] | Potency [5] | Potency [6] | Potency [7] | Potency [8] | Potency [9] | Potency [10] | Potency [11] | Potency [12] | Potency [13] | Potency [14] | Potency [15] | Potency [16] | activity, negative = cell killing [17, 21] -17.3%

CC(C)OC(=O)C(C(=O)OC(C)C)=C1SC=CS1
inactive: Potency [1] | Potency [2] | outcome [3, 20] | Potency [4] | Potency [5] | Potency [6] | Potency [7] | Potency [8] | Potency [9] | Potency [18] | Potency [10] | Potency [12] | Potency [13] | Potency [15] | Potency [16] | activity, negative = cell killing [17, 21] -18.3%
active: Potency [14] 25.1 µM | Potency ([17]; tumour line A) 11.2 µM

Nc1nc(N)c2nc(CNc3ccc(C(=O)NC(CCC(=O)O)C(=O)O)cc3)cnc2n1 (configuration not stated)
inactive: Potency [1] | Potency [2]

CCOC(=O)c1ccc(OC(=O)CCCCCN=C(N)N)cc1
inactive: Potency [1] | Potency [2] | outcome [3, 20] | Potency [4] | Potency [5] | Potency [6] | Potency [7] | Potency [8] | Potency [9] | Potency [18] | Potency [10] | Potency [11] | Potency [12] | Potency [13] | Potency [14] | Potency [15] | Potency [16] | activity, negative = cell killing [17, 22] -4.52% | activity, negative = cell killing [17, 23] -7.17% | activity, negative = cell killing [17, 24] -2.23% | activity, negative = cell killing [17, 25] -25.1% | Potency [19]

COCCCOc1cc(C[C@@H](C[C@H](N)[C@@H](O)C[C@H](C(=O)NCC(C)(C)C(N)=O)C(C)C)C(C)C)ccc1OC
inactive: Potency [1] | Potency [2] | outcome [3, 20] | Potency [4] | Potency [5] | Potency [6] | Potency [7] | Potency [8] | Potency [9] | Potency [18] | Potency [10] | Potency [11] | Potency [12] | Potency [13] | Potency [14] | Potency [15] | Potency [16] | activity, negative = cell killing [17, 26] 9.07% | activity, negative = cell killing [17, 27] 12.6% | activity, negative = cell killing [17, 21] 3% | Potency [19]

CCn1cc(C(=O)O)c(=O)c2cc(F)c(N3CCNCC3)nc21
inactive: Potency [1] | Potency [2] | outcome [3, 20] | Potency [4] | Potency [5] | Potency [6] | Potency [7] | Potency [8] | Potency [9] | Potency [10] | Potency [11] | Potency [12] | Potency [13] | Potency [14] | Potency [15] | Potency [16] | activity, negative = cell killing [17, 22] -1.66% | activity, negative = cell killing [17, 23] -1.31% | activity, negative = cell killing [17, 24] -17.3% | activity, negative = cell killing [17, 25] -3.28% | Potency [19]

CNS(=O)(=O)Cc1ccc2[nH]cc(CCN(C)C)c2c1
inactive: Potency [1] | Potency [2] | outcome [3, 20] | Potency [4] | Potency [5] | Potency [6] | Potency [7] | Potency [8] | Potency [9] | Potency [18] | Potency [10] | Potency [11] | Potency [12] | Potency [13] | Potency [15] | Potency [16] | activity, negative = cell killing [17, 26] 2.54% | activity, negative = cell killing [17, 27] -2.5% | activity, negative = cell killing ([17]; at 46 µM (top of the series), tumour line A) -14% | activity, negative = cell killing [17, 21] 0.932% | Potency [19]

CCn1cc(C(=O)O)c(=O)c2cc(F)c(N3CCN(C)CC3)cc21
inactive: Potency [1] | Potency [2] | outcome [3, 20] inactive [at 17.4 µM] | Potency [4] | Potency [5] | Potency [6] | Potency [7] | Potency [8] | Potency [9] | Potency [18] | Potency [10] | Potency [11] | Potency [12] | Potency [13] | Potency [14] | Potency [15] | Potency [16] | activity, negative = cell killing [17, 26] -12.6% | activity, negative = cell killing [17, 27] -0.981% | activity, negative = cell killing [17, 21] -19.8% | Potency [19]

CC(N)C12CC3CC(CC(C3)C1)C2 (configuration not stated)
inactive: Potency [1] | Potency [2] | outcome [3, 20] | Potency [4] | Potency [5] | Potency [6] | Potency [7] | Potency [8] | Potency [9] | Potency [18] | Potency [10] | Potency [11] | Potency [13] | Potency [14] | Potency [15] | Potency [16] | activity, negative = cell killing [17, 26] -2.45% | activity, negative = cell killing [17, 27] -5.43% | activity, negative = cell killing [17, 21] 5.06% | Potency [19]

CN(Cc1cc(Br)cc(Br)c1N)C1CCCCC1
inactive: Potency [1] | Potency [2] | outcome [3, 20] | Potency [4] | Potency [5] | Potency [6] | Potency [7] | Potency [8] | Potency [9] | Potency [18] | Potency [10] | Potency [11] | Potency [12] | Potency [13] | Potency [14] | Potency [15] | Potency [16] | activity, negative = cell killing [17, 26] -30.4% | activity, negative = cell killing [17, 21] -4.61%
active: Potency ([17]; tumour line A) 5.62 µM

NC(=O)c1cccc(N)c1
inactive: Potency [1] | Potency [2] | outcome [3, 20] | Potency [4] | Potency [5]

N[C@@H](C(=O)N[C@@H]1C(=O)N2C(C(=O)O)=C(Cl)CS[C@H]12)c1ccccc1
inactive: Potency [1] | Potency [2] | outcome ([3]; at 9.27 µM (top of the series)) | outcome ([3]; at 44.8 µM (top of the series)) | Potency [4] | Potency [5] | activity change, negative = cytotoxicity [6] 7.76% [at 11.6 µM] | activity change, negative = cytotoxicity [7] 16.8% [at 11.6 µM] | activity change, negative = cytotoxicity [8] 2.82% [at 11.6 µM] | activity change, negative = cytotoxicity [9] 3.68% [at 11.6 µM] | activity change, negative = cytotoxicity [10] 4.98% [at 11.6 µM] | activity change, negative = cytotoxicity [11] 1.47% [at 11.6 µM] | activity change, negative = cytotoxicity [12] 0.914% [at 11.6 µM] | activity change, negative = cytotoxicity [13] 14.4% [at 11.6 µM] | activity change, negative = cytotoxicity [14] 12.2% [at 11.6 µM] | activity change, negative = cytotoxicity [15] 0.747% [at 11.6 µM] | activity change, negative = cytotoxicity [16] 2.46% [at 11.6 µM] | activity, negative = cell killing [17, 26] -8.97% | activity, negative = cell killing [17, 27] 11.2% | activity, negative = cell killing [17, 21] 7.75% | Potency [19]
